Results as given in PubChem BioAssay.
Active and inactive are the calls of the source.

Assays:
[1] = tested on: Human papillomavirus type 1a protein E7 (residues 44-93); assay: small molecules binding HPV E7 44-93 – biochemical, small-molecule microarray, residues 44-93, 635 nm fluorescence, primary screen (AID 1108); details: fluorescence 635 nm, higher = more signal;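 also: E7 fragment applied at 1 µg/mL in TBST for 1 h at 4 C; score combines spot fluorescence with its signal to noise ratio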
[2] = hepatitis C replication reporter changes, two-sided – Huh7 cells, luciferase reporter, HCV replication inhibitor project, primary screen (AID 1109); details: Huh7 HCV replicon luciferase reporter, 48 h; higher = more signal;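 also: huh7 hepatoma cells harbouring a luciferase neomycin HCV replicon reporter; luciferase luminescence as measure of HCV replicon replication; test concentration not given here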
[3] = target: Left-right determination factor 2 (Homo sapiens) (UniProt O00292); assay: small molecules binding LEFTY2 protein – biochemical, small-molecule microarray, 635 nm fluorescence scan, primary screen (AID 1110); details: higher = more signal
[4] = target: Calmodulin-1 (Homo sapiens) (UniProt P0DP23); assay: small molecules binding calmodulin-1 with EGTA – biochemical, small-molecule microarray, Cy5-labelled CALM1, profiling panel (AID 1111); details: Cy5-CALM1 binding fluorescence, higher = more signal;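 also: labelled calmodulin applied in Tris saline Tween buffer holding calcium plus EGTA and DTT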
[5] = target: Calmodulin-1 (Homo sapiens) (UniProt P0DP23); assay: small molecules binding Ca-loaded calmodulin-1 – biochemical, small-molecule microarray, Cy5-labelled CALM1, plus calcium, artefact control for SMM control-protein annotation, profiling panel (AID 1112); details: Cy5-CALM1 binding fluorescence, higher = more signal;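 also: score merges spot fluorescence with signal to noise from triplicate slides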
[6] = probe aWnt5a binding to arrayed compounds – biochemical, biotinylated probe, 635/667 nm fluorescence, primary screen (AID 1113); details: small-molecule microarray, higher = more signal;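 also: score merges 667 nm fluorescence intensity with signal-to-noise per printed feature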
[7] = probe aShh binding to arrayed compounds – biochemical, biotinylated probe, 635/667 nm fluorescence, primary screen (AID 1114); details: small-molecule microarray, higher = more signal;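 also: probe is biotin-labelled aShh protein from a stem cell growth factor screen; measures binding of labelled protein to compounds printed on the slide; score merges feature fluorescence at 667 nm with signal-to-noise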
[8] = probe aNog binding to arrayed compounds – biochemical, biotinylated probe, 635/667 nm fluorescence, primary screen (AID 1115); details: small-molecule microarray, higher = more signal;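 also: probe is biotinylated aNog protein used at 0.15 µg/mL for 1 h at 4 C; z-score combines 667 nm fluorescence of each spot with its signal to noise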
[9] = target: Torsin-1A-interacting protein 1 (Homo sapiens) (UniProt Q5JTV8); assay: compound microarray binding of lysate hLAP1 – cell lysate, small-molecule microarray, COS7 lysate, 635/667 nm fluorescence, primary screen (AID 1116); details: 635 nm fluorescence, higher = more signal
[10] = target: Alpha-bungarotoxin (Bungarus multicinctus) (UniProt P60615); assay: compounds binding labelled alpha-BTX control protein – biochemical, small-molecule microarray, Alexa647 label, 635/667 nm fluorescence, artefact control for SMM control protein annotation, profiling panel (AID 1117); details: alpha-BTX-A647 binding fluorescence, higher = more signal
Albumin (Bos taurus) = Albumin (Bos taurus) (UniProt P02769); assay: compounds binding labelled BSA control protein – biochemical, small-molecule microarray, Alexa647 label, 635/667 nm fluorescence, artefact control for SMM control protein annotation, profiling panel (AID 1118); details: BSA-A647 binding, fluorescence 635 nm, higher = more signal;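 also: score merges 667 nm emission intensity and signal-to-noise per printed compound spot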
[11] = probe aXIP binding to arrayed compounds – biochemical, NeuroSMM set, 635/667 nm fluorescence, primary screen (AID 1119); details: small-molecule microarray, higher = more signal, called active from +8 up or from −8 down;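 also: probe is the protein aXip251-270 applied at 1 µg/mL to compound-printed slides; binding of probe to printed compounds measured as 667 nm fluorescence plus signal to noise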
[12] = probe aNOTCH3 binding on compound microarray – biochemical, small-molecule microarray, 635/667 nm fluorescence, primary screen (AID 1120); details: higher = more signal;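 also: probe is a biotin-tagged antibody raised against NOTCH3 rather than NOTCH3 protein; score merges spot fluorescence near 667 nm with spot signal to noise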
[13] = probe aNOTCH2 binding on compound microarray – biochemical, small-molecule microarray, 635/667 nm fluorescence, primary screen (AID 1121); details: higher = more signal;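 also: score merges feature fluorescence read at 667 nm with its signal to noise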
[14] = target: Carbonic anhydrase 2 (Homo sapiens) (UniProt P00918); assay: compounds binding carbonic anhydrase 2 – biochemical, small-molecule microarray, Alexa647-labelled CAII, profiling panel (AID 1122); details: CAII-A647 binding fluorescence, higher = more signal
[15] = COS7 lysate on small-molecule microarray, probe aHis, 635 nm (AID 1123); details: COS7 cell lysate, fluorescence, higher = more signal;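 also: z-score combines 667nm fluorescence intensity with signal-to-noise per printed compound spot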
[16] = probe aLAP1 signal on lysate-treated microarray – cell lysate, small-molecule microarray, COS7 lysate, primary screen (AID 1124); details: probe aLAP1, fluorescence, higher = more signal;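 also: lysate comes from COS7 cells expressing LAP1 and is applied at 0.3 µg/mL; score merges spot fluorescence near 667 nm with signal-to-noise over triplicate slides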
Sam68 (KHDRBS1) = assay: compounds binding KHDRBS1 protein – biochemical, small-molecule microarray, 635 nm fluorescence, primary screen (AID 1125); details: higher = more signal;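 also: score merges 667 nm channel intensity with signal to noise over triplicate slides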
[17] = tested on: Chordin-like protein 2 (CHRDL2); assay: compounds binding chordin-like 2 – biochemical, small-molecule microarray, 635 nm fluorescence, primary screen (AID 1126); details: fluorescence 635 nm, higher = more signal;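 also: printed compound slides probed with Chrdl2 protein at 4 µg/mL for 1 h at 4 C; score merges 667 nm emission intensity with signal to noise over three replicate slides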
[18] = target: Concanavalin-A (Canavalia ensiformis) (UniProt P02866); assay: compounds binding concanavalin A lectin – biochemical, small-molecule microarray, Alexa647 label, 635 nm, artefact control for SMM control protein annotation, primary screen (AID 1127); details: ConA-A647 binding fluorescence, higher = more signal;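 also: z combines 667 nm emission intensity with signal-to-noise across three replicate slides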
Sequence of Concanavalin-A (Canavalia ensiformis) (P02866 whole entry, looked up): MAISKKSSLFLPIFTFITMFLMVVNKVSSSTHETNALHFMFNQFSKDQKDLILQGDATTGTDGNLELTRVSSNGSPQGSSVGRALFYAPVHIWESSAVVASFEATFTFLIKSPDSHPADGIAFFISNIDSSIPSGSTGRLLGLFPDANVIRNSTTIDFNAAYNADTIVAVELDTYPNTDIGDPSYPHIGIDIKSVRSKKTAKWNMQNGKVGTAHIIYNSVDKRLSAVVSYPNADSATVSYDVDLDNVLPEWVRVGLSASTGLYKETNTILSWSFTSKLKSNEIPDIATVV

Sequence of Alpha-bungarotoxin (Bungarus multicinctus) (P60615 whole entry, looked up): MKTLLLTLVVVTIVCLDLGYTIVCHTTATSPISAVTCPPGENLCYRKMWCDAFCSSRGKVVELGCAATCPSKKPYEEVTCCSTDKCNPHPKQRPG
Sequence of Torsin-1A-interacting protein 1 (Homo sapiens) (Q5JTV8 whole entry, looked up): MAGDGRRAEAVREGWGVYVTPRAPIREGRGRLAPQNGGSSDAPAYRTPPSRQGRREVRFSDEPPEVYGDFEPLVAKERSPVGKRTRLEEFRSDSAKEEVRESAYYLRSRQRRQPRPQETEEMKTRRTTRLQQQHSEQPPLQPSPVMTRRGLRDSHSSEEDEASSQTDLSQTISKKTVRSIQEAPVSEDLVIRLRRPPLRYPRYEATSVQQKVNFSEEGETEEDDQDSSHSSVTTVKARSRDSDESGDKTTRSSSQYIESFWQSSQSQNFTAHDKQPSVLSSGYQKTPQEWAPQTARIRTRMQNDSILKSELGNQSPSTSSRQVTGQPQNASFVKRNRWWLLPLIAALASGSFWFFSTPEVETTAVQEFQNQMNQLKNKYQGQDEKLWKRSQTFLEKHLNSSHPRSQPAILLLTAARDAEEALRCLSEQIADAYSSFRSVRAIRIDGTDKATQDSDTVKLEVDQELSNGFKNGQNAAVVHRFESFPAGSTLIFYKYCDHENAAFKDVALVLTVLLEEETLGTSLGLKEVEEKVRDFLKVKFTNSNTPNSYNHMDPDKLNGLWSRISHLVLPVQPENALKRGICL
Sequence of Albumin (Bos taurus) (P02769 whole entry, looked up): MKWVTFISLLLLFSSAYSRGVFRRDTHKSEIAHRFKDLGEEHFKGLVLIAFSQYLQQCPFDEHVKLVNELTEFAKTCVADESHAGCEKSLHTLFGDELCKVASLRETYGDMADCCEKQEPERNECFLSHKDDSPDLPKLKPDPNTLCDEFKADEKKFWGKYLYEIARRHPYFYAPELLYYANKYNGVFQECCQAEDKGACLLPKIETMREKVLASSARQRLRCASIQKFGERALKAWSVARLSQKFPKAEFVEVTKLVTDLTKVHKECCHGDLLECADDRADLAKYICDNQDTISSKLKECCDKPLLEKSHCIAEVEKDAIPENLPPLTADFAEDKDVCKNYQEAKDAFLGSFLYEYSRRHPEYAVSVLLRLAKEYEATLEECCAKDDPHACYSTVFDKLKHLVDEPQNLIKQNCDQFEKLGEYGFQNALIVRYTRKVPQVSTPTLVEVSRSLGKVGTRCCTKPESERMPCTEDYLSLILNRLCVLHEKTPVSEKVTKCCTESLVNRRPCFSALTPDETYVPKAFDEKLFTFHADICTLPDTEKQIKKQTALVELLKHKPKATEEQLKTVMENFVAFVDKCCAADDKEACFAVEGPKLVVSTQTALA
Sequence of Left-right determination factor 2 (Homo sapiens) (O00292 whole entry, looked up): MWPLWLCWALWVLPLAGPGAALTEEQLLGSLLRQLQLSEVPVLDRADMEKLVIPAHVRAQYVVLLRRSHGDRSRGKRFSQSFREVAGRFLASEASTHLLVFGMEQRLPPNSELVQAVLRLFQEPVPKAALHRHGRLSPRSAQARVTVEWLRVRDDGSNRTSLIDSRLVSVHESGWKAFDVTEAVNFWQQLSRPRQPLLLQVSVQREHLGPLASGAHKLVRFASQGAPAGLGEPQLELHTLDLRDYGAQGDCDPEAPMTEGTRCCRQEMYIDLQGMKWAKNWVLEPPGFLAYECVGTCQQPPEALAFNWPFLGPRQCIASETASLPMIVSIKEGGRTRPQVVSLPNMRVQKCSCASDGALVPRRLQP

| Compound | composite z-score [1] | z-score [2] | composite z-score [3] | composite z-score [4] | composite z-score [5] | composite z-score [6] | composite z-score [7] | composite z-score [8] | composite z-score [9] | composite z-score [10] | composite z-score (Albumin (Bos taurus)) | composite Z-score [11] | composite z-score [12] | composite z-score [13] | composite z-score [14] | composite z-score [15] | composite z-score [16] | composite z-score (Sam68 (KHDRBS1)) | composite z-score [17] | composite z-score [18] |
| --- | --- | --- | --- | --- | --- | --- | --- | --- | --- | --- | --- | --- | --- | --- | --- | --- | --- | --- | --- | --- |
| CCCCCCCCCCC(O)C1C=CC2C(=O)N(C)C(=O)C2N1N1CCCCC1 (stereo not given) | -0.469 | -0.941 | -2.49 | -0.311 | 1.4 | -0.196 | 0.0278 | 0.715 | -0.428 | -1.09 | -0.377 | -0.0231 (inactive) | -0.256 | -0.135 | -0.284 | 0.879 | 0.582 | -0.555 | -2.31 | -1.13 |
| COc1ccc([Si](C)(C)[C@H]2[C@H](CCn3cc([C@H](O)c4ccccc4)nn3)O[C@@]3(C(=O)N(c4ccccc4)c4ccccc43)[C@@H]2C)cc1 | 0.323 | -2.91 | -0.202 | -0.0353 | 0.82 | -0.1 | -0.2 | -0.143 | -0.179 | 0.0509 | 0.121 | -0.112 (inactive) | -0.0879 | -0.156 | -0.102 | -0.337 | -0.075 | 0.0941 | -0.201 | 0.173 |
| COC(=O)[C@@]1(Cc2ccc(F)cc2)[C@H]2c3cc(C(=O)N4CCCC4)n(CCO)c3C[C@H]2CN1C(=O)c1ccccc1 | 0.0213 | -1 | -0.83 | -0.07 | 0.723 | 0.229 | 0.381 | -0.662 | 0.956 | -0.063 | 0.503 | -0.196 (inactive) | 0.329 | 0.227 | 0.753 | 3.45 | 0.393 | -2.03 | -1.04 | -0.242 |
| COc1ccc([Si](C)(C)[C@H]2[C@H](CCO)O[C@@]3(C(=O)N(Cc4ccc(N5CCOC5=O)cc4)c4ccccc43)[C@@H]2C)cc1 | 1.11 | -3.71 | -0.284 | 0.854 | 0.455 | -0.12 | 0.151 | 0 | 0.248 | 0.93 | 0.243 | -0.392 (inactive) | -0.0697 | -0.1 | 0.417 | 1.5 | 0.171 | 0.968 | -0.07 | 1.11 |
| C=CCC(OC(C)=O)[C@@H]1[C@@H](N(Cc2ccc(-c3ccccc3)cc2)C(=O)c2cccc3ccccc23)c2cc(OCCCO)ccc2N1C(=O)c1ccc2ccccc2c1 (stereo not given in full) | 0.403 | -0.464 | -0.0981 | 0.187 | 0.188 | -0.0685 | -0.399 | -0.258 | -0.0482 | 0.971 | 0.002 | -0.124 (inactive) | -0.0377 | -0.0368 | 0.0991 | 0.116 | 0.0105 | 0.263 | -0.52 | -0.31 |
| CN1C(=O)C2C=CC(C(O)c3ccc(-c4ccccc4)s3)N(Nc3ccccc3)C2C1=O (stereo not given) | 0.965 | -0.593 | 0.0874 | 1.41 | 0.186 | -0.0103 | 0.296 | 1.49 | 1.07 | 2 | 0.945 | 0.498 (inactive) | 0.403 | 0.135 | 0.714 | 1.94 | 0.32 | 1.24 | -0.121 | 1.15 |
| O=C1C2C=CC(C(O)c3ccc([N+](=O)[O-])cc3)N(Nc3ccccc3)C2C(=O)N1c1ccccc1 (stereo not given) | 0.342 | 0.649 | -0.0424 | 0.0871 | -0.447 | -0.0512 | 0.284 | -0.175 | -0.175 | -0.0428 | 0.822 | -0.0589 (inactive) | 0.261 | -0.0591 | 0.77 | 1.42 | -0.163 | 0.594 | -0.225 | 0.49 |
| CCCCCN1CC=CC23O[C@@H]4C=CCOC(=O)[C@@H]4[C@H]2C(=O)N(CCCCCO)[C@@H]3C1=O (stereo not given in full) | -0.678 | -0.0591 | -1.19 | -0.511 | -0.177 | -0.209 | -0.0035 | -0.223 | 0.229 | -0.724 | 0.994 | 0.358 (inactive) | -0.137 | -0.146 | 0.854 | 0.263 | 0.0344 | -0.172 | -1.31 | -0.56 |
| C[C@H]1NC(=O)C([C@@H](C)OCc2ccccc2)NC(=O)[C@@]23C(=O)N[C@@H](Cc4ccccc4)C2[C@H](C)[C@@]2(C)O[C@H]2C3/C=C/C/C=C\CNC1=O (stereo not given in full) | -0.037 | -1.52 | 0.39 | -0.553 | -0.854 | -0.213 | -0.0553 | -0.0602 | -0.0194 | 0.21 | -0.224 | -0.211 (inactive) | -0.136 | -0.177 | 0.661 | 0.234 | -0.0311 | -0.204 | 0.601 | -0.401 |
| C=CC(CO)NC(=O)OCC1c2ccccc2-c2ccccc21 (stereo not given) | 0.0077 | -0.479 | 0.407 | -0.0914 | -0.885 | 0.048 | -0.426 | -0.208 | -0.141 | 0.252 | -0.335 | 0.314 (inactive) | 0.0242 | -0.108 | -0.192 | 0.121 | -0.0184 | 0.0668 | 0.566 | 0.47 |
| C=C(CC1([C@@H](NP(=O)(c2ccccc2)c2ccccc2)[C@H]2C[C@@H]2CCN(C(=O)OCC)S(=O)(=O)c2ccc(C)cc2)CC1)c1ccccc1 | 1.39 | -2.09 | -0.763 | 1.88 | 1.07 | 0.0267 | 0.935 | 1.06 | 0.379 | 0.749 | 0.963 | 0.39 (inactive) | 0.6 | 0.354 | 0.355 | 2.65 | 0.319 | 0.981 | -0.845 | 0.74 |
